The values that follow come from ChEMBL document CHEMBL3988442, “University of Dundee, Small-Polar-MMV Screening Library” (2021).

Experiment [1] has as its target T1, Aspartate--tRNA(Asp/Asn) ligase (Mycobacterium tuberculosis (strain ATCC 25618 / H37Rv)) (UniProt P9WFW3). Note: in the data most compounds retested in dose-response had high values.
T1 sequence (whole entry): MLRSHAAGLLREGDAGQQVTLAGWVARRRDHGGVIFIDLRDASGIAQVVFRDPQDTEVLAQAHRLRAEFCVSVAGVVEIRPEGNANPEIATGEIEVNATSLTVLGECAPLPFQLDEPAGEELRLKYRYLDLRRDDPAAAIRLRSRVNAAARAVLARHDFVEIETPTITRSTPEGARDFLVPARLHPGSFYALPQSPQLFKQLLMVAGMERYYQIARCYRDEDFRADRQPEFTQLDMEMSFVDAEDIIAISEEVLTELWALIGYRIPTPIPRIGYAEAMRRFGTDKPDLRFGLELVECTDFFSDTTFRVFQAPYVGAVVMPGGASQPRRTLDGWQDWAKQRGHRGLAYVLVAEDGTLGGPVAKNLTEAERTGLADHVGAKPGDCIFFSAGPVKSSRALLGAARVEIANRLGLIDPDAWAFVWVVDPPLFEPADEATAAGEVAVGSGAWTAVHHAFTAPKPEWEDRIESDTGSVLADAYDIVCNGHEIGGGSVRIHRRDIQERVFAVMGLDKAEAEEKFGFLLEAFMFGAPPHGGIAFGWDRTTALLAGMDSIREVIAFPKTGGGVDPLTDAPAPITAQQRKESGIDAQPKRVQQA
Description: Assay for Asp RNA synthetase-1 from Mycobacterium tuberculosis. Type of experiment: functional. More on the design: scale not given: direction of the effect not stated beside the values. The conditions noted are these: 30 µM.

In experiment [2] the target is Shiga toxin 2 (Escherichia coli O157:H7) (UniProt P09385+P09386). Description: E. coli 0.157:H7 Shiga Toxin SOP - stx2 screening assay. More on the design: scale not given: direction of the effect not stated beside the values. Type of experiment: functional. As to conditions: 30 µM.

`Cc1cnn(CC2CN(Cc3nc(-c4ccoc4)no3)CCO2)c1` (centres undefined): the Percent Effect was -3.63% in experiment [1] and 24% in experiment [2].

Take `CC(C)c1cc(NCC(O)CO)n2nccc2n1` (centres undefined): the results for the Percent Effect in experiment [1] and in experiment [2] were -1.68% and -0.898%, respectively.

Regarding `O=c1nc(CNc2ccccc2)[nH]n1Cc1ccccc1`, the Percent Effect in experiment [1] is 3.89%; in experiment [2], 2.45%.

Consider `CC(C)(C(=O)NCC(N)=O)c1ccccc1F`, for which the results for the Percent Effect in experiment [1] and in experiment [2] were -1.56% and -19.3%, respectively.

Take `O=C(NCC1CCCO1)c1c(-n2cnnn2)sc2c1CCC2` (centres undefined): the figures for the Percent Effect in experiment [1] and in experiment [2] were 1.11% and 2.95%, respectively.

`OC(COc1ccc(F)cc1)CN1CCC(Cn2cccn2)CC1` (centres undefined): the Percent Effect in experiment [1] is 1.46%; in experiment [2], -35.3%.

Regarding `CSc1ncccc1C(=O)N1CCC(c2nc3c(C)cccc3[nH]2)CC1`, the Percent Effect in experiment [1] is 3.63%; in experiment [2] it was -17.2%.

`Cc1c[nH]cc1C(=O)N1CCN(CCc2cccs2)CC1`: the Percent Effect is -4.34% in experiment [1] and -33.2% in experiment [2].

As for `COc1ccc(C)cc1S(=O)(=O)NCC(c1cccn1C)N(C)C` (centres undefined), the Percent Effect in experiment [1] was -4.54%; in experiment [2], 2.58%.

`CC(=O)NCCN1CCC(c2cccs2)CC1`: the results for the Percent Effect in experiment [1] and in experiment [2] were -5.78% and 1.86%, respectively.

With `Cn1ncc2c(NCCOc3ccc(F)cc3)nc(C3CCCC3)nc21`, the Percent Effect in experiment [1] is 2.47%; in experiment [2] it was -46.7%.

Turning to `O=C1[C@H]2CC[C@H](CN(C3CSCCSC3)C2)N1Cc1cscn1`, the figures for the Percent Effect in experiment [1] and in experiment [2] were 2.92% and -34.4%, respectively.

For the compound `Cc1ccc(NC(=O)N2CCC(NC(=O)c3ccc(C)o3)CC2)cc1`, the Percent Effect was -0.605% in experiment [1] and 25.3% in experiment [2].

On to `O=C(NCc1ccccn1)[C@H]1COC[C@H]2CN(Cc3ccoc3)C[C@H]21`, for which the Percent Effect in experiment [1] was -0.779%; in experiment [2] it was -0.902%.

As to `CCOC(=O)NC(CNC(=O)CCc1ccccn1)CC(C)C` (centres undefined), the Percent Effect in experiment [1] stood at 1.17%; in experiment [2] it was 0.307%.

Regarding `Cc1cc(=O)n2ncnc2n1CC(O)c1cc(F)ccc1F` (centres undefined), the Percent Effect in experiment [1] was determined as 3.44%; in experiment [2] it was 1.57%.

Consider `COc1ccc(C2=CCN(C(=O)CN(C)CC(N)=O)CC2)cc1`, for which the Percent Effect in experiment [1] is -2.46%; in experiment [2] it was -18.1%.
